# ST2 inh – inhibitors of human ST2 (IL1RL1) binding to IL-33; Q01638; AlphaLISA ST2-Fc/biotin-IL-33 interaction, 1 h; inhibition, % for hits at 17 µM; 78,000 compounds, 2.3% hits; AID 1259354; in the data active means inhibition above about 30%
# Target sequence (Q01638 whole entry, looked up): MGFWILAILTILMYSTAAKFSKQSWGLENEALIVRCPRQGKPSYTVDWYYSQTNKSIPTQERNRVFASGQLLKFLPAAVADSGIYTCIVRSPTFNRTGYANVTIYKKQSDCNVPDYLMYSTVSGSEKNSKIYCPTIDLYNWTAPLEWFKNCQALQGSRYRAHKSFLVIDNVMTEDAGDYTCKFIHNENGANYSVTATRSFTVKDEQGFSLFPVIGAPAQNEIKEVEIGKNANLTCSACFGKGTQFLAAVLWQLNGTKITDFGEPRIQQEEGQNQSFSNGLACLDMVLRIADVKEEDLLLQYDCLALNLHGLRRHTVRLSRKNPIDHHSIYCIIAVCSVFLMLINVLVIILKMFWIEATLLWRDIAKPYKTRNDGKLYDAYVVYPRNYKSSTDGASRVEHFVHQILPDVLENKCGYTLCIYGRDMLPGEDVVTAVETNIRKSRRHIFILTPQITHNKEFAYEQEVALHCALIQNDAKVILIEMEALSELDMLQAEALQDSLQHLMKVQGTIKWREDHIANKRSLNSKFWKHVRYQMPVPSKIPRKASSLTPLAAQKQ
# A number is an active result; - = inactive; ! = a repeat was not active. Many of the other results were omitted from the sample, so hits are more common in it than they were.
SMILES,ST2 inh
O=C(CSc1nc2c(c(=O)n1-c1ccc(Cl)cc1)SCC2)N1CCc2ccccc21,-
OC(CC#CN1CCCCC1)(c1ccccc1)C1CCCC1 (stereo not given),-
COc1ccc(-c2c3c(=O)n(C)c(=O)n(C)c3c3c(-c4ccccc4)cc(C)nn23)cc1,31%
Cc1cc(Cl)ccc1-n1nc(C)c([C@@H]2C=C[C@@H](NC(=O)CCCC(=O)O)C2)c1C,-
C=CCNC(=O)CN(c1ccc(OC)c(Cl)c1)S(C)(=O)=O,-
Cc1ccc(NC(=O)/C=N\OC(=O)Nc2ccc(Cl)cc2)cc1,-
Cc1ccc(C(=O)c2ccc(Cl)cc2)cc1[N+](=O)[O-],42%
CC1=C[C@@H](CNS(=O)(=O)Cc2ccccc2)[C@H](C(C)C)C[C@H]1CC(=O)N(C)Cc1cccnc1,-
CCCCNc1c(CN2CCCC2)c(=O)oc2ccccc12,-
O=C(NC1CCCCC1)N1Cc2[nH]cnc2C[C@H]1c1nc(-c2ccc3ccccc3c2)no1,-
O=C(Cc1cccs1)Nc1ccccc1NC(=O)Cc1cccs1,-
COc1ccc(-c2ccnc(N[C@H]3CO[C@H]4[C@@H]3OC[C@H]4OC(=O)Nc3cccc(C(C)=O)c3)n2)cc1,-
O=C(C1CC1)N1CCc2cc(Br)cc(S(=O)(=O)Nc3ccc(F)c(F)c3)c21,-
O=S(=O)(c1ccccc1)N1CCCc2ccccc21,-
Cc1ccccc1N=C1NC(=O)C(CO)(CO)S1,-
O=C1C2C3C=CC(C4CC34)C2C(=O)N1c1ccc(Cl)cc1 (stereo not given),-
O=C(c1ccccn1)N1CCCC(CCc2ccccc2C(F)(F)F)C1 (stereo not given),-
COCCOC(=O)c1c(C)oc2ccc(OCc3ccc(Cl)cc3)cc12,-
CCN1CCN(C(=O)c2cc(=O)c3ccccc3o2)C(C)C1=O (stereo not given),-
CSc1nc2nc3c(cc2c(=O)n1-c1ccccc1C)COC(C)(C)C3,-
Cc1cccc(N=Cc2cc3c(cc2[N+](=O)[O-])OCO3)c1,33.0%
N#Cc1ccc(-c2ccncc2)nc1SCc1ccc(F)cc1,34%
O=[N+]([O-])c1cc(C=Nc2cccc(I)n2)ccc1Br,-
O=S(=O)(c1ccc2c(c1)OCCO2)N1CCC(n2cnc3cccnc32)CC1,98%
COc1cc(/C=C2/SC(=Nc3ccccc3Cl)NC2=O)cc(OC)c1,-
SMILES,ST2 inh
COc1ccc(OCC(=O)NC(C)c2ccc(Br)cc2)cc1 (stereo not given),-
CC(=O)Nc1ccc2cccc(O)c2n1,-
CN(C(=O)CNC(=O)Cn1cnc2sc3c(c2c1=O)CCCC3)c1ccc(Cl)cc1,-
COc1ccccc1C(=O)NC(=Nc1nc(C)cc(C)n1)Nc1ccccc1,-
N#CSC(C#N)Cc1cccc([N+](=O)[O-])c1 (stereo not given),37%
COc1ccc(-c2noc([C@@H]3C[C@@H](O)CN3Cc3ccncc3)n2)cc1,36%
CCc1nc(C)c(C(=O)N2CCn3cccc3C2c2ccccn2)o1 (stereo not given),-
COc1ccc(C2CC(=O)N3CN(c4ccc(Cl)cc4)CSC3=C2C#N)cc1 (stereo not given),-
O=c1cc(-c2ccc(O)cc2)oc2c(C3OCC(O)C(O)C3O)c(O)c(C3OC(CO)C(O)C(O)C3O)c(O)c12 (stereo not given),-
CN(C(=O)c1coc(CN2CCN(Cc3ccccc3)CC2)n1)C1CCCCC1,-
Cc1nc2c([nH]1)c(=O)n(C)c(=O)n2Cc1ccco1,-
COc1ccc(C2SCCN2S(=O)(=O)c2cccc(C(F)(F)F)c2)cc1[N+](=O)[O-] (stereo not given),-
CC(=O)N1CCCCC1C1=CCCN(CCOc2ccc(F)cc2)C1 (stereo not given),-
FC(F)(F)c1cccc(N2CCN(C3CCCN(CCc4ccccn4)C3)CC2)c1 (stereo not given),-
CCCNC(=O)c1cc2c(=O)n3cccc(C)c3nc2n1C,-
COc1ccc(C(=O)Nc2ccc(C(=O)O)cc2)cc1,-
CC(=O)Nc1ccc(S(=O)(=O)N2CC[C@H](c3nnc(C)o3)C2)cc1,-
O=C(Nc1cccnc1)c1cccc(S(=O)(=O)N2CCOCC2)c1,-
O=C(Nc1ccc(N2CCCC2)cc1)C(Cl)(Cl)Cl,38%
COCCNC(=O)c1nn2c(c1Cl)NC(c1ccc(Cl)cc1)CC2C(F)(F)F (stereo not given),-
Clc1ccc(OCCSc2ncnc3ccccc23)cc1,-
CCc1nc(SCC(=O)N2CCc3c(nc(C)nc3N(C)C)C2)n[nH]1,-
Clc1ccc2nc(CSc3nc4ccccc4[nH]3)c(Cl)n2c1,-
COc1ccc2c(c1)CCC1C2CC[C@@]2(C)C1CC[C@@H]2NCCCCCCN1C(=O)C=CC1=O (stereo not given in full),46%
COc1ccc(OC)c(N2C(=O)C3CCCCC3C2=O)c1 (stereo not given),-
O=C(O)Cc1c[nH]c2ccc(O)cc12,41%!
C=CCNC(=O)CSc1n[nH]c(C)c1[N+](=O)[O-],-
CN(C)c1ccc(C(=O)Nc2nc3ccc4ccccc4c3s2)cc1,-
O=C(NC1CCCCC1)O[C@@H]1CO[C@H]2[C@@H]1OC[C@@H]2n1nnnc1-c1ccccc1,39%
Cc1ccc(-c2ccc(CCC(=O)O)[nH]2)cc1,35%

# Screening data: PubChem, Paczesny and Yang Labs, IUPUI and University of Michigan
